Assays:
Settings in all cases: concentration: 1 μM, replicates: in singlicate; n = 1
DAPK1 = test system: DAPK1
DAPK2 = test system: DAPK2
DAPK3 = test system: DAPK3
DCAMKL1 = test system: T1, DCAMKL1
T1 construct: gene DCLK1

DCAMKL2 = test system: T2, DCAMKL2
T2 construct: gene DCLK2

DCAMKL3 = test system: T3, DCAMKL3
T3 construct: gene DCLK3

DDR1 = test system: DDR1
DDR2 = test system: DDR2
DLK = test system: T4, DLK
T4 construct: gene MAP3K12

DMPK2 = test system: T5, DMPK2
T5 construct: gene CDC42BPG

DMPK = test system: DMPK
DRAK1 = test system: T6, DRAK1
T6 construct: gene STK17A

DRAK2 = test system: T7, DRAK2
T7 construct: gene STK17B

DYRK1A = test system: DYRK1A
DYRK1B = test system: DYRK1B
DYRK2 = test system: DYRK2
EGFR = test system: EGFR
EIF2AK1 = test system: EIF2AK1
EPHA1 = test system: EPHA1
EPHA2 = test system: EPHA2
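Further: KINOMEscan kinase panel screen.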

Row | SMILES | %Inh (DAPK1) | %Inh (DAPK2) | %Inh (DAPK3) | %Inh (DCAMKL1) | %Inh (DCAMKL2) | %Inh (DCAMKL3) | %Inh (DDR1) | %Inh (DDR2) | %Inh (DLK) | %Inh (DMPK2) | %Inh (DMPK) | %Inh (DRAK1) | %Inh (DRAK2) | %Inh (DYRK1A) | %Inh (DYRK1B) | %Inh (DYRK2) | %Inh (EGFR) | %Inh (EIF2AK1) | %Inh (EPHA1) | %Inh (EPHA2)
1 | Cc1cccc(Cn2ccn3c(=O)cc(N4CCOCC4)nc23)c1 [GSK2297542] | 9% | 5% | 0% | 21% | 14% | 28% | 0% | 6% | 49% | 16% | 3% | 1% | 0% | 24% | 17% | 12% | 22% | 11% | 16% | 15%
2 | CCn1cnc2c(N)ncnc21 [GW345098] | 14% | 5% | 18% | 7% | 7% | 25% | 18% | 0% | 0% | 9% | 0% | 6% | 9% | 0% | 28% | 12% | 15% | 0% | 6% | 14%
3 | Nc1nccc(-c2c(-c3ccc(F)cc3)ncn2C2CCN(CC(F)(F)F)CC2)n1 [SB-236560] | 20% | 0% | 0% | 0% | 0% | 18% | 90.8% | 76% | 17% | 12% | 11% | 0% | 1% | 5% | 28% | 0% | 29% | 20% | 0% | 0%
4 | O=C(c1ccc(-c2cc(-c3c[nH]nc3-c3ccccn3)ccn2)cc1)N1CCOCC1 [GW812171] | 0% | 0% | 11% | 30% | 0% | 0% | 0% | 30% | 0% | 0% | 5% | 0% | 0% | 0% | 0% | 33% | 4% | 0% | 0% | 0%
5 | NS(=O)(=O)c1cccc(-c2ccc3nccc(-c4cccc(S(N)(=O)=O)c4)c3c2)c1 [GW867253] | 0% | 0% | 2% | 9% | 0% | 0% | 0% | 23% | 9% | 0% | 2% | 0% | 0% | 0% | 0% | 32% | 0% | 0% | 0% | 0%
6 | [2H]C([2H])(c1cccc(C(F)(F)F)c1C)n1ccn2c(=O)nc(N3CCOCC3)cc12 [GSK2336394] | 26% | 0% | 6% | 8% | 18% | 21% | 0% | 0% | 10% | 0% | 0% | 0% | 0% | 16% | 0% | 1% | 28% | 0% | 12% | 8%
7 | Cc1nnc(-c2ccc3occ(-c4ccc(C(C)O)cc4)c3c2)o1 (centres unmarked) | 7% | 0% | 0% | 13% | 12% | 11% | 12% | 12% | 0% | 3% | 7% | 19% | 36% | 18% | 11% | 0% | 28% | 0% | 0% | 0%
8 | Cn1ccc2ncnc(Oc3ccc(NC(=O)Nc4ccncc4)c(Cl)c3)c21 | 0% | 0% | 0% | 13% | 0% | 0% | 35% | 34% | 0% | 0% | 0% | 0% | 0% | 0% | 21% | 0% | 0% | 0% | 0% | 0%
9 | Cc1c(Cn2c(C)nn3c(=O)cc(N4CCOC(C)C4)nc23)cccc1C(F)(F)F (centres unmarked) [GSK2344444] | 2% | 0% | 0% | 0% | 0% | 21% | 14% | 0% | 0% | 0% | 0% | 1% | 0% | 7% | 0% | 24% | 34% | 0% | 0% | 5%
10 | Cc1ccc(C(=O)NCC(N)=O)cc1-n1c(C)cc(OCc2ccc(F)cc2F)c(Br)c1=O | 0% | 0% | 15% | 3% | 17% | 19% | 15% | 3% | 0% | 0% | 0% | 0% | 5% | 0% | 0% | 0% | 11% | 0% | 25% | 40%
